# High-throughput results (PubChem BioAssay)
# A selection: hits, their analogues and other compounds. The true share with any hit is near 2.8%.
# TWEAK-Fn14 inh: blocks TWEAK-Fn14 interaction in a reporter cell assay; TWEAK-stimulated Fn14 reporter cells, luciferase luminescence, 8 h; inhibition, % at 10 µM; actives 2% (n = 360,000); AID 1159606; in the data active = inhibition above about 50%
# TROY NFkB inh: blocks TROY-dependent signaling in reporter cells; Q293 LMP1-TROYcd NF-kB luciferase reporter, 4 h; inhibition, % at 10 µM; actives 0.98% (n = 360,000); AID 1347056;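 active = compounds whose plate-normalised and pattern-corrected inhibition of the luciferase reporter signal at the single screening dose is 50% or more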
# LGR2 antag: inhibitors of bursicon-induced Drosophila LGR2 receptor cAMP signaling. HEK293 LGR2, CRE-luciferase, bursicon-stimulated, 4 h. inhibition, % at 9.99 µM. actives 0.35% (n = 380,000);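 active = drop in luminescence signal, shown as inhibition above about 50% in the replicate tests, limit read from the data, passing the limit was not always enough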;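 note: agonist challenge used bursicon conditioned medium at about half maximal strength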
# PAX8 inh HTS: lowers PAX8-driven luciferase in RMG-I cells; inhibition, % at 12.6 µM; actives 1.2% (n = 360,000); RMG-I TPO-luciferase reporter, SteadyGlo, 24 h; AID 652154;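 active = mean replicate inhibition at least 60% with every replicate also reaching 60%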;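 note: luciferase light reporting Pax8 driven TPO promoter activity; plate controls were median of neutral control wells for no effect and mitoxantrone controls for full effect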
# EWS-Fli inh: inhibitors of EWS/Fli oncoprotein transcriptional activity; A673 NR0B1-luciferase reporter, viability-normalised; AID 651661; inhibition, % at 12.6 µM; actives 0.67% (n = 350,000);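 active = mean inhibition of at least 50% after viability correction, with every replicate also passing that limit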;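 note: firefly luciferase signal divided by Alamar Blue viability fluorescence both relative to DMSO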
# * = called active by the depositor; . = not tested or not shown.
SMILES,TWEAK-Fn14 inh,TROY NFkB inh,LGR2 antag,PAX8 inh HTS,EWS-Fli inh
COc1ccc(OC(=O)N(C)C[C@H]2OCc3ccccc3-c3c(n(C)c4ccccc34)C(=O)N([C@@H](C)CO)C[C@H]2C)cc1,.,.,-7,6,17
CCOC(=O)C(O)(c1ccc(NC(=S)NC(=O)c2ccc(Cl)cc2Cl)cc1)C(F)(F)F (centres undefined),-6,25,6,-6,.
Oc1c(Cl)c(Cl)c(Cl)c(Cl)c1Cl,5,64*,.,-29,3
CCn1nc(-c2cccs2)nc2c(=O)n(C)c(=O)nc1-2,73*,66*,.,.,.
C[C@H]1CCCC(=O)CCC/C=C/c2cc(O)cc(O)c2C(=O)O1,42,15,34,26,10
Fc1ccc(C[n+]2c(-c3ccccc3)cc(-c3ccccc3)cc2-c2ccccc2)cc1,.,.,14,89*,26
CCN1CCN(Cc2ccc(OC(F)(F)F)cc2)CC1,-9,10,-11,.,.
COc1ccc(C(=O)N/N=C/C23CC[C@@H](O)CC2(O)CC[C@@H]2[C@@H]3CCC3(C)C(C4=CC(=O)OC4)CCC23O)cc1 (some centres undefined),-12,-6,17,-16,11
OCC[N+]12CCC(CC1)C(C(O)(c1ccccc1)c1ccccc1)C2 (centres undefined),-20,54*,3,-4,0
O=c1[nH]c2ccccc2n1C1CCN(Cc2ccc(-c3nc4ccccc4nc3-c3ccccc3)cc2)CC1,16,6,22,48,9
c1ccc2c[n+](CCCCCCCCCC[n+]3ccc4ccccc4c3)ccc2c1,5,0,5,81*,20
Nc1ncnc2c1ccn2[C@@H]1O[C@H](CO)[C@@H](O)[C@H]1O,95*,52*,93*,.,56*
Cc1ccccc1-c1ccc([C@@H]2[C@H](CO)N3CCCCN(C(=O)Cc4ccccn4)C[C@@H]23)cc1,.,.,1,-32,-11
CCC(=O)N1[C@@H]2c3ccc(C4=CCCC4)c(=O)n3C[C@H]1[C@H](CO)[C@H]2C(=O)OC,.,.,-9,-1,-2
CCC(=O)N1[C@@H]2Cn3c(ccc(-c4cccc(F)c4)c3=O)[C@H]1[C@@H](C(=O)OC)[C@@H]2CO,.,.,5,-3,0
CCC(C)C(NC(=O)CCCNC(=O)CCC(=O)OC1O[C@H]2OC3(C)CC[C@H]4[C@H](C)CCC(C1C)C24OO3)C(=O)O (some centres undefined),45,1,-1,74*,34
COc1ccc(-n2c(/C=C/c3ccc(O)cc3)nc3ccccc3c2=O)cc1,19,11,9,26,-9
Cc1ccc(N(C)C(=O)Oc2ccc(C(=O)c3ccc(Cl)cc3)cc2)cc1,68*,.,.,.,.
COc1ccc(C#Cc2ccc([C@H]3[C@H]4CN(C(=O)Cc5ccncc5)CCCCN4[C@H]3CO)cc2)cc1,.,.,0,43,.
O=c1[nH]c2ccccc2n1C1CCN(C(c2ccnc3ccccc23)c2nnnn2-c2ccc3c(c2)OCCO3)CC1 (centres undefined),17,32,9,77*,1
CCOC(=O)C(NC(=O)CC)(Nc1ccc(C(O)(C(=O)OCC)C(F)(F)F)cc1C)C(F)(F)F (centres undefined),1,8,.,11,.
COC(=O)C(O)(c1ccc(NC(=S)NC(=O)c2ccc(Cl)cc2Cl)cc1)C(F)(F)F (centres undefined),34,47,0,84*,-5
O=C(O)[C@H]1[C@H](CO)[C@H]2Cn3c(ccc(-c4cccc(F)c4)c3=O)[C@@H]1N2CCc1ccccc1,.,.,-12,-3,-2
COC(=O)C[C@H]1CC[C@H]2NC[C@H](O)COC[C@@H]2O1,.,.,-22,5,0
C[CH2][Hg][S]c1ccccc1C(=O)O,92*,25,96*,109*,47
CC(C)CC#Cc1ccc([C@H]2[C@H](CO)N3CCCCN(C(=O)Cc4ccccn4)C[C@@H]23)cc1,.,.,-9,7,-2
COc1ccc(-c2ccc([C@@H]3[C@@H](CO)N4CCCCN(C(=O)Cc5ccccc5)C[C@@H]34)cc2)cc1,.,.,26,-24,.
COc1ccc(C#Cc2ccc([C@H]3[C@@H](CO)N4CCCCN(C(=O)Cc5ccncc5)C[C@@H]34)cc2)cc1,.,.,-11,-21,.
COC(=O)[C@@H]1[C@@H](CO)[C@@H]2Cn3c(ccc(-c4cccc(F)c4)c3=O)[C@H]1N2C(=O)CC1CC1,.,.,7,.,-3
CC(=O)OC1C(O)C(C)OC(OC2C(OC(=O)C3CCC4C(C3)OC3(CC(OC(=O)/C=C/c5ccccc5)C(C)CO3)C43CO3)OC(C)C(O)C2OC(C)=O)C1O (centres undefined),101*,84*,99*,104*,36
